# Data as given in PubChem BioAssay (NCI).
# The panel holds about 79,000 compounds, 15% with a hit somewhere; the sample as a whole holds those more often. Values without a mark were called inactive. Calls of active or inactive are those of the source. Cut-off read from the data, not from the text of the source: active = growth inhibition above about 70%; inactive = the rest.
# Experiments:
# [1] = NCI Yeast Anticancer Drug Screen. Data for the mec2-1 strain (AID 157); details: S. cerevisiae mec2-1 strain, active compounds read high
# Summary of the method: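 Yeast mec2-1 mutant treated with compound. Readout: growth inhibition vs vehicle controls.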
# [2] = NCI Yeast Anticancer Drug Screen. Data for the sgs1 mgt1 strain (AID 161);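 note: 0% = growth of cultures given vehicle only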; details: S. cerevisiae sgs1 mgt1 strain, active compounds read high
# Summary of the method: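 Mutant yeast exposed to compound; growth scored against vehicle-only wells.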
# [3] = NCI Yeast Anticancer Drug Screen. Data for the CLN2oe strain (AID 163);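 note: 0% = growth of vehicle-only control cultures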; details: S. cerevisiae CLN2oe strain, active compounds read high
# Summary of the method: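 Read-out: yeast growth inhibition, expressed relative to vehicle-only controls. The strain bears an engineered cell-cycle alteration.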
# [4] = NCI Yeast Anticancer Drug Screen. Data for the cln2 rad14 strain (AID 165);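 note: 0% = growth equal to vehicle treated cultures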; details: S. cerevisiae cln2 rad14 strain, active compounds read high
# Summary of the method: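 cln2 rad14 yeast strain; compound exposure; growth inhibition read vs vehicle controls.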
# [5] = NCI Yeast Anticancer Drug Screen. Data for the bub3 strain (AID 167); details: S. cerevisiae bub3 mutant strain, active compounds read high
# Summary of the method: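 Mutant yeast screening strain plus compound; vehicle-treated cultures serve as the 0% inhibition reference.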
# [6] = NCI Yeast Anticancer Drug Screen. Data for the wt2 strain (AID 169); details: S. cerevisiae wt2 strain growth inhibition, active compounds read high
# Summary of the method: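 Read-out: growth inhibition versus vehicle-treated control cultures after compound exposure of the yeast strain.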
# [7] = NCI Yeast Anticancer Drug Screen. Data for the mlh1 strain (AID 171);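 note: 0% = growth of vehicle-treated control cultures of the same strain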; details: S. cerevisiae mlh1 strain growth inhibition, active compounds read high
# Summary of the method: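 Read-out: growth inhibition versus vehicle controls. Strain: engineered yeast with a defined DNA repair or cell cycle defect, compound-treated.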
# [8] = NCI Yeast Anticancer Drug Screen. Data for the sgs1 strain (AID 173);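 note: 0% = growth of vehicle-only control cultures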; details: S. cerevisiae sgs1 mutant, active compounds read high
# Summary of the method: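 Read-out: yeast growth inhibition relative to vehicle controls, following compound exposure of a strain with a defined DNA repair/cell cycle alteration.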
# [9] = NCI Yeast Anticancer Drug Screen. Data for the rad52 strain (AID 147);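 note: 0% = growth of vehicle-treated control cultures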; details: S. cerevisiae rad52 mutant growth inhibition, active compounds read high
# Summary of the method: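 Read-out: growth inhibition versus vehicle-treated controls. Cells were a DNA repair-deficient yeast strain treated with compounds.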
# [10] = NCI Yeast Anticancer Drug Screen. Data for the wt1 strain (AID 149);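 note: 0% = growth of vehicle-treated wt1 cultures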; details: S. cerevisiae wt1 strain (SPY 50644) growth inhibition, active compounds read high
# Summary of the method: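 Each compound is tested on wt1 yeast and the loss of growth versus vehicle gives the inhibition value.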
# [11] = NCI Yeast Anticancer Drug Screen. Data for the rad50EPP+ strain (AID 151);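 note: 0% = growth of vehicle-treated control cultures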; details: S. cerevisiae rad50 mutant strain, active compounds read high
# Summary of the method: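 Growth inhibition read against vehicle controls in rad50EPP+ yeast, a strain altered in DNA damage repair, after compound exposure.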
# [12] = NCI Yeast Anticancer Drug Screen. Data for the mgt1 strain (AID 153); details: S. cerevisiae mgt1 mutant growth inhibition, active compounds read high
# Summary of the method: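 mgt1 yeast grown with test compound; read-out is growth inhibition versus vehicle-treated cultures.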
# [13] = NCI Yeast Anticancer Drug Screen. Data for the rad50 strain (AID 155);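 note: 0% = growth of vehicle-only cultures of the same strain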; details: S. cerevisiae rad50 strain growth inhibition, active compounds read high
# Summary of the method: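 Vehicle-treated cultures provide the reference for the growth inhibition reported for compound-exposed, repair-deficient yeast.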
# [14] = NCI Yeast Anticancer Drug Screen. Data for the mlh1 rad18 strain (AID 175); details: S. cerevisiae mlh1 rad18 strain growth inhibition, active compounds read high
# Summary of the method: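 Yeast w/ defined DNA-repair lesions; compound exposure; growth vs vehicle controls → % inhibition.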
# [15] = at 5.0 µM (retest, dose inferred, filed as 0.5)
# [16] = at 50.0 µM (retest, dose inferred, filed as 5.0)
smiles,measurement,setting,value
O=C(OCC=C1CCCC1)c1cc([N+](=O)[O-])cc([N+](=O)[O-])c1,growth inhibition,[1]; [15],3%
same,growth inhibition,[1]; at 11.0 µM,13%
same,growth inhibition,[1]; at 33.0 µM,89% (active)
same,growth inhibition,[1]; [16],48%
same,growth inhibition,[1]; at 50.0 µM,-14.6%
same,growth inhibition,[1]; at 100.0 µM,98% (active)
same,growth inhibition,[2]; [15],-2%
same,growth inhibition,[2]; [16],81% (active)
same,growth inhibition,[2]; at 50.0 µM,2.55%
same,growth inhibition,[3]; at 1.2 µM,-6%
same,growth inhibition,[3]; at 3.7 µM,1%
same,growth inhibition,[3]; at 11.0 µM,9%
same,growth inhibition,[3]; at 33.0 µM,60%
same,growth inhibition,[3]; at 100.0 µM,96% (active)
same,growth inhibition,[4]; [15],-24%
same,growth inhibition,[4]; [16],4%
same,growth inhibition,[4]; at 50.0 µM,-6.45%
same,growth inhibition,[5]; at 1.2 µM,-6%
same,growth inhibition,[5]; at 3.7 µM,-6%
same,growth inhibition,[5]; [15],-21%
same,growth inhibition,[5]; at 11.0 µM,-1%
same,growth inhibition,[5]; at 33.0 µM,61%
same,growth inhibition,[5]; [16],70% (active)
same,growth inhibition,[5]; at 50.0 µM,5.55%
same,growth inhibition,[5]; at 100.0 µM,96% (active)
same,growth inhibition,[6]; at 1.2 µM,-3%
same,growth inhibition,[6]; at 3.7 µM,-3%
same,growth inhibition,[6]; at 11.0 µM,16%
same,growth inhibition,[6]; at 33.0 µM,97% (active)
same,growth inhibition,[6]; at 100.0 µM,98% (active)
same,growth inhibition,[7]; at 1.2 µM,-2%
same,growth inhibition,[7]; at 3.7 µM,4%
same,growth inhibition,[7]; at 11.0 µM,22%
same,growth inhibition,[7]; at 33.0 µM,94% (active)
same,growth inhibition,[7]; at 100.0 µM,98% (active)
same,growth inhibition,[8]; at 1.2 µM,-1%
same,growth inhibition,[8]; at 3.7 µM,4%
same,growth inhibition,[8]; at 11.0 µM,26%
same,growth inhibition,[8]; at 33.0 µM,97% (active)
same,growth inhibition,[8]; at 100.0 µM,99% (active)
C[C@@H]1C[C@H]2[C@@H]3CCC4=CC(=O)C=C[C@]4(C)[C@@]3(Cl)[C@@H](Cl)C[C@]2(C)[C@@]1(O)C(=O)COP(=O)(O)O,growth inhibition,[9]; at 1.2 µM,-1%
same,growth inhibition,[9]; at 3.7 µM,-3%
same,growth inhibition,[9]; at 11.0 µM,6%
same,growth inhibition,[9]; at 33.0 µM,1%
same,growth inhibition,[9]; at 100.0 µM,3%
same,growth inhibition,[10]; at 1.2 µM,1%
same,growth inhibition,[10]; at 3.7 µM,-2%
same,growth inhibition,[10]; at 11.0 µM,-3%
same,growth inhibition,[10]; at 33.0 µM,-4%
same,growth inhibition,[10]; at 100.0 µM,-2%
same,growth inhibition,[11]; at 1.2 µM,-3%
same,growth inhibition,[11]; at 3.7 µM,-8%
same,growth inhibition,[11]; at 11.0 µM,-3%
same,growth inhibition,[11]; at 33.0 µM,3%
same,growth inhibition,[11]; at 100.0 µM,5%
same,growth inhibition,[12]; at 1.2 µM,11%
same,growth inhibition,[12]; at 3.7 µM,5%
same,growth inhibition,[12]; at 11.0 µM,3%
same,growth inhibition,[12]; at 33.0 µM,8%
same,growth inhibition,[12]; at 100.0 µM,2%
same,growth inhibition,[13]; at 1.2 µM,4%
same,growth inhibition,[13]; at 3.7 µM,-10%
same,growth inhibition,[13]; [15],2%
same,growth inhibition,[13]; at 11.0 µM,3%
same,growth inhibition,[13]; at 33.0 µM,7%
same,growth inhibition,[13]; [16],19%
same,growth inhibition,[13]; at 50.0 µM,-34.1%
same,growth inhibition,[13]; at 100.0 µM,8%
same,growth inhibition,[1]; at 1.2 µM,-3%
same,growth inhibition,[1]; at 3.7 µM,-3%
same,growth inhibition,[1]; [15],17%
same,growth inhibition,[1]; at 11.0 µM,0%
same,growth inhibition,[1]; at 33.0 µM,-3%
same,growth inhibition,[1]; [16],5%
same,growth inhibition,[1]; at 50.0 µM,-36.9%
same,growth inhibition,[1]; at 100.0 µM,1%
same,growth inhibition,[2]; [15],-14%
same,growth inhibition,[2]; [16],6%
same,growth inhibition,[2]; at 50.0 µM,-30.8%
same,growth inhibition,[4]; [15],41%
same,growth inhibition,[4]; [16],-23%
same,growth inhibition,[4]; at 50.0 µM,26.1%
same,growth inhibition,[5]; at 1.2 µM,2%
same,growth inhibition,[5]; at 3.7 µM,-1%
same,growth inhibition,[5]; [15],-20%
same,growth inhibition,[5]; at 11.0 µM,2%
same,growth inhibition,[5]; at 33.0 µM,0%
same,growth inhibition,[5]; [16],-8%
same,growth inhibition,[5]; at 50.0 µM,-42.2%
same,growth inhibition,[5]; at 100.0 µM,-3%
same,growth inhibition,[6]; at 1.2 µM,-2%
same,growth inhibition,[6]; at 3.7 µM,-2%
same,growth inhibition,[6]; at 11.0 µM,-2%
same,growth inhibition,[6]; at 33.0 µM,-2%
same,growth inhibition,[6]; at 100.0 µM,-3%
same,growth inhibition,[7]; at 1.2 µM,2%
same,growth inhibition,[7]; at 3.7 µM,3%
same,growth inhibition,[7]; at 11.0 µM,0%
same,growth inhibition,[7]; at 33.0 µM,8%
same,growth inhibition,[7]; at 100.0 µM,12%
same,growth inhibition,[8]; at 1.2 µM,0%
same,growth inhibition,[8]; at 3.7 µM,-3%
same,growth inhibition,[8]; at 11.0 µM,-2%
same,growth inhibition,[8]; at 33.0 µM,-1%
same,growth inhibition,[8]; at 100.0 µM,-1%
same,growth inhibition,[14]; [15],9%
same,growth inhibition,[14]; [16],1%
same,growth inhibition,[14]; at 50.0 µM,-18.3%
O=C1C=CC(=O)c2c(O)c(Nc3ccc(OC(F)(F)F)cc3)c(Cl)c(O)c21,growth inhibition,[9]; at 1.2 µM,9%
same,growth inhibition,[9]; at 3.7 µM,12%
same,growth inhibition,[9]; at 11.0 µM,17%
same,growth inhibition,[9]; at 33.0 µM,32%
same,growth inhibition,[9]; at 100.0 µM,81% (active)
same,growth inhibition,[10]; at 1.2 µM,23%
same,growth inhibition,[10]; at 3.7 µM,22%
same,growth inhibition,[10]; at 11.0 µM,26%
same,growth inhibition,[10]; at 33.0 µM,50%
same,growth inhibition,[10]; at 100.0 µM,94% (active)
same,growth inhibition,[11]; at 1.2 µM,2%
same,growth inhibition,[11]; at 3.7 µM,8%
same,growth inhibition,[11]; at 11.0 µM,21%
same,growth inhibition,[11]; at 33.0 µM,70% (active)
same,growth inhibition,[11]; at 100.0 µM,93% (active)
same,growth inhibition,[12]; at 1.2 µM,9%
same,growth inhibition,[12]; at 3.7 µM,16%
same,growth inhibition,[12]; at 11.0 µM,16%
same,growth inhibition,[12]; at 33.0 µM,50%
same,growth inhibition,[12]; at 100.0 µM,94% (active)
same,growth inhibition,[13]; at 1.2 µM,-16%
same,growth inhibition,[13]; at 3.7 µM,-15%
same,growth inhibition,[13]; [15],4%
same,growth inhibition,[13]; at 11.0 µM,4%
same,growth inhibition,[13]; at 33.0 µM,67%
same,growth inhibition,[13]; [16],46%
same,growth inhibition,[13]; at 50.0 µM,42%
same,growth inhibition,[13]; at 100.0 µM,89% (active)
same,growth inhibition,[1]; at 1.2 µM,-7%
same,growth inhibition,[1]; at 3.7 µM,-3%
same,growth inhibition,[1]; [15],9%
same,growth inhibition,[1]; at 11.0 µM,8%
same,growth inhibition,[1]; at 33.0 µM,78% (active)
same,growth inhibition,[1]; [16],79% (active)
same,growth inhibition,[1]; at 50.0 µM,46.8%
same,growth inhibition,[1]; at 100.0 µM,94% (active)
same,growth inhibition,[2]; [15],35%
same,growth inhibition,[2]; [16],49%
same,growth inhibition,[2]; at 50.0 µM,73% (active)
same,growth inhibition,[3]; at 1.2 µM,-8%
same,growth inhibition,[3]; at 3.7 µM,0%
same,growth inhibition,[3]; at 11.0 µM,-5%
same,growth inhibition,[3]; at 33.0 µM,12%
same,growth inhibition,[3]; at 100.0 µM,83% (active)
same,growth inhibition,[4]; [15],19%
same,growth inhibition,[4]; [16],32%
same,growth inhibition,[4]; at 50.0 µM,37.9%
same,growth inhibition,[5]; at 1.2 µM,-17%
same,growth inhibition,[5]; at 3.7 µM,-8%
same,growth inhibition,[5]; [15],26%
same,growth inhibition,[5]; at 11.0 µM,1%
same,growth inhibition,[5]; at 33.0 µM,48%
same,growth inhibition,[5]; [16],65%
same,growth inhibition,[5]; at 50.0 µM,82.2% (active)
same,growth inhibition,[5]; at 100.0 µM,91% (active)
same,growth inhibition,[6]; at 1.2 µM,-5%
same,growth inhibition,[6]; at 3.7 µM,-6%
same,growth inhibition,[6]; at 11.0 µM,-6%
same,growth inhibition,[6]; at 33.0 µM,21%
same,growth inhibition,[6]; at 100.0 µM,93% (active)
same,growth inhibition,[7]; at 1.2 µM,0%
same,growth inhibition,[7]; at 3.7 µM,6%
same,growth inhibition,[7]; at 11.0 µM,13%
same,growth inhibition,[7]; at 33.0 µM,37%
same,growth inhibition,[7]; at 100.0 µM,87% (active)
same,growth inhibition,[8]; at 1.2 µM,34%
same,growth inhibition,[8]; at 3.7 µM,32%
same,growth inhibition,[8]; at 11.0 µM,58%
same,growth inhibition,[8]; at 33.0 µM,62%
same,growth inhibition,[8]; at 100.0 µM,96% (active)
same,growth inhibition,[14]; [15],13%
same,growth inhibition,[14]; [16],76% (active)
same,growth inhibition,[14]; at 50.0 µM,68.7%
